Most compounds without a hit are left out; they make up all but 3.1% or so of the library.
MEKK2 WT-MEK5: raises or lowers MEK5 binding to wildtype human MEKK2 PB1 domain; Q9Y2U5; bead flow cytometry, Alexa488-MEK5 binding to MEKK2 WT; actives lie on both sides; 1.1% of 290,000 active; binding response (% of control), % at 10 µM; in the data active = binding response below about 67% or above about 130%
UBC13 polyUb: inhibitors of human UBC13 polyubiquitin chain formation; 0.47% of 330,000 active; inhibition, % at 20 µM; P61088; TR-FRET; in the data active = inhibition above about 45%, passing the limit was not always enough
PREPL inhibitor: inhibits the human prolyl oligopeptidase-like enzyme. Q4J6C6. recombinant PREPL, fluorescence polarization activity-based probe. inhibition, % at 5.96 µM. 0.68% of 320,000 active; in the data active = inhibition above about 43%;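 note: 0% = enzyme with DMSO and 100% = wells lacking enzyme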
ATG4B inhibitor: ATG4B (human) cysteine protease inhibition; 0.51% of 340,000 active; ATG4B cleavage of LC3-PLA2, NBD-HPC fluorescence, 1 h; Q9Y4P1; AID 504462; inhibition, % at 8.33 µM; in the data active = inhibition above about 40%
Target sequence (Q9Y4P1 whole entry, looked up): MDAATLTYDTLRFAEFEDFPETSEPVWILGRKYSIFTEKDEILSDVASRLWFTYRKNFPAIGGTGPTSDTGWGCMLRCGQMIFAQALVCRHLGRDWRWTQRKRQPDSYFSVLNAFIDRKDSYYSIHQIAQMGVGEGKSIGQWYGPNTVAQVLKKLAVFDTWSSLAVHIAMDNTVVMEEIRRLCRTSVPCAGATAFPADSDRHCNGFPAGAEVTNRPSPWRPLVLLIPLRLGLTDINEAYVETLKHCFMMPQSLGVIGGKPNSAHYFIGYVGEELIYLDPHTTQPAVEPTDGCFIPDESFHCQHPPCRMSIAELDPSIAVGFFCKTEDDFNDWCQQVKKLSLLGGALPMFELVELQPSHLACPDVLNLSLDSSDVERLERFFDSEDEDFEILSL
MEKK2mut PB1 HTS: signal of MEK5 binding to mutant human MEKK2 PB1 domain; bead flow cytometry, Alexa488-MEK5 binding to MEKK2 mutant; percent response, % at 10 µM; 0.35% of 290,000 active; AID 1530; in the data active = percent response above about 24%, passing the limit was not always enough
MEKK3 PB1 HTS: modulators (inhibitors or enhancers) of MEK5 binding to human MEKK3 PB1 domain; bead-based flow cytometry, Alexa488-MEK5 binding to MEKK3; actives lie on both sides; 0 = blocked by unlabeled MEK5, 100 = vehicle; binding response (% of control), % at 10 µM; Q99759; 1.4% of 290,000 active;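 active = binding response more than 3 SD above or below the average of its plate-row segment, actives on both sides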;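 note: Alexa488 bead fluorescence after subtracting the streptavidin-only scavenger bead signal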
ATG4B conf: ATG4B (human) inhibition, single-dose confirmed; 92% of 320 active; inhibition, % at 8.33 µM; AID 504757; shares compounds with ATG4B inhibitor; ATG4B protease fluorescent substrate cleavage assay; in the data active = inhibition above about 39%
PLA2 counter: PLA2 (human) inhibition in ATG4B counter-screen | shares compounds with ATG4B inhibitor | purified PLA2, NBD-C6-HPC fluorescence, 45 min | inhibition, % at 8.33 µM | 66% of 1,600 active | AID 588402; in the data active = inhibition above about 50%
Starred values were filed as active, the others as inactive.

Results for COc1cc(CNCCc2ccc(S(N)(=O)=O)cc2)ccc1OCC(=O)NC1CCCCC1 ?
MEKK2 WT-MEK5: 112; UBC13 polyUb: -5; PREPL inhibitor: 10; ATG4B inhibitor: -13; MEKK2mut PB1 HTS: 6; MEKK3 PB1 HTS: 98

How did COc1ccc2c(c1OC)C(=O)N1c3ccccc3C(=O)N(c3ccccc3)C21 (stereo not given) do in these assays?
MEKK2 WT-MEK5: 100; UBC13 polyUb: 1; PREPL inhibitor: -1; ATG4B inhibitor: 48*; MEKK2mut PB1 HTS: 0; MEKK3 PB1 HTS: 99; PLA2 counter: 47

How did O=C(O)Cc1sc(NC2CCCCC2)nc1-c1ccc(Cl)cc1 do in these assays?
MEKK2 WT-MEK5: 100; UBC13 polyUb: -4; PREPL inhibitor: 9; ATG4B inhibitor: 54*; MEKK2mut PB1 HTS: 3; MEKK3 PB1 HTS: 97; ATG4B conf: 65*; PLA2 counter: 32

Results for CCOC(=O)c1sc(NC(=O)c2ccco2)nc1-c1ccccc1 ?
MEKK2 WT-MEK5: 103; UBC13 polyUb: 8; PREPL inhibitor: -10; ATG4B inhibitor: -3; MEKK2mut PB1 HTS: -3; MEKK3 PB1 HTS: 97

Results for Cc1c(C(=O)Nc2nccs2)sc2nc(-c3cccs3)cc(C(F)(F)F)c12 ?
MEKK2 WT-MEK5: 69; UBC13 polyUb: 20; PREPL inhibitor: 4; ATG4B inhibitor: 50*; MEKK2mut PB1 HTS: -6; MEKK3 PB1 HTS: 89; PLA2 counter: 8

What do the screens show for `CCc1ccccc1OCC(=O)Nc1cc(S(=O)(=O)N(CC)CC)ccc1N1CCOCC1`?
UBC13 polyUb: -1; PREPL inhibitor: 6; ATG4B inhibitor: 54*; PLA2 counter: 92*

What do the screens show for `FC(F)(F)c1cccc(NC(=S)NCc2ccccc2)c1`?
MEKK2 WT-MEK5: 104; UBC13 polyUb: 7; PREPL inhibitor: -5; ATG4B inhibitor: 59*; MEKK2mut PB1 HTS: 7; MEKK3 PB1 HTS: 107; PLA2 counter: 62*

How did COC(=O)c1ccccc1NC(=O)CCCCCn1nnc2ccccc2c1=O do in these assays?
MEKK2 WT-MEK5: 106; UBC13 polyUb: 4; PREPL inhibitor: 5; ATG4B inhibitor: 6; MEKK2mut PB1 HTS: 4; MEKK3 PB1 HTS: 105

Results for Cc1ccc(-c2cc(-c3ccccc3Cl)[nH]n2)c(O)c1 ?
MEKK2 WT-MEK5: 107; UBC13 polyUb: 14; PREPL inhibitor: 2; ATG4B inhibitor: 68*; MEKK2mut PB1 HTS: 2; MEKK3 PB1 HTS: 105; PLA2 counter: 77*

Results for Cc1cccc(NC(=S)NCC(C)CSc2ccc(Cl)cc2)c1 (stereo not given) ?
MEKK2 WT-MEK5: 109; UBC13 polyUb: -6; PREPL inhibitor: -5; ATG4B inhibitor: 34; MEKK2mut PB1 HTS: 2; MEKK3 PB1 HTS: 103

Results for COc1cc(C(=O)NCCN2CCCC2)cc(OC)c1OC ?
MEKK2 WT-MEK5: 105; UBC13 polyUb: -2; PREPL inhibitor: -7; ATG4B inhibitor: -5; MEKK2mut PB1 HTS: 5; MEKK3 PB1 HTS: 98

How did C/C(=N\N=C(N)N)c1cccc([N+](=O)[O-])c1 do in these assays?
MEKK2 WT-MEK5: 121; UBC13 polyUb: -1; PREPL inhibitor: 16; ATG4B inhibitor: 4; MEKK2mut PB1 HTS: -2; MEKK3 PB1 HTS: 102

What do the screens show for `CCCc1nc2c(=O)n(C)c(=O)nc-2n(C)n1`?
MEKK2 WT-MEK5: 99; ATG4B inhibitor: 77*; MEKK2mut PB1 HTS: 1; MEKK3 PB1 HTS: 94; ATG4B conf: 29; PLA2 counter: 0

How did Cc1c(C)c(C)c(CO/N=C/c2cccs2)c(C)c1C do in these assays?
MEKK2 WT-MEK5: 101; UBC13 polyUb: 5; PREPL inhibitor: 7; ATG4B inhibitor: 60*; MEKK2mut PB1 HTS: 4; MEKK3 PB1 HTS: 104; ATG4B conf: 66*; PLA2 counter: 42

Screening results from PubChem.
